Measured values published in ChEMBL document CHEMBL1961873, “Compounds: GSK PKIS; Assays: Nanosyn kinase panel” (2012).

Key:
[1] = biological target: Death-associated protein kinase 1 (Homo sapiens) (UniProt P53355); details: at 1 µM;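 also: each value is a mean inhibition figure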
[2] = biological target: T1, Serine/threonine-protein kinase DCLK2 (Homo sapiens) (UniProt Q8N568); details: at 0.1 µM
T1 sequence (whole entry): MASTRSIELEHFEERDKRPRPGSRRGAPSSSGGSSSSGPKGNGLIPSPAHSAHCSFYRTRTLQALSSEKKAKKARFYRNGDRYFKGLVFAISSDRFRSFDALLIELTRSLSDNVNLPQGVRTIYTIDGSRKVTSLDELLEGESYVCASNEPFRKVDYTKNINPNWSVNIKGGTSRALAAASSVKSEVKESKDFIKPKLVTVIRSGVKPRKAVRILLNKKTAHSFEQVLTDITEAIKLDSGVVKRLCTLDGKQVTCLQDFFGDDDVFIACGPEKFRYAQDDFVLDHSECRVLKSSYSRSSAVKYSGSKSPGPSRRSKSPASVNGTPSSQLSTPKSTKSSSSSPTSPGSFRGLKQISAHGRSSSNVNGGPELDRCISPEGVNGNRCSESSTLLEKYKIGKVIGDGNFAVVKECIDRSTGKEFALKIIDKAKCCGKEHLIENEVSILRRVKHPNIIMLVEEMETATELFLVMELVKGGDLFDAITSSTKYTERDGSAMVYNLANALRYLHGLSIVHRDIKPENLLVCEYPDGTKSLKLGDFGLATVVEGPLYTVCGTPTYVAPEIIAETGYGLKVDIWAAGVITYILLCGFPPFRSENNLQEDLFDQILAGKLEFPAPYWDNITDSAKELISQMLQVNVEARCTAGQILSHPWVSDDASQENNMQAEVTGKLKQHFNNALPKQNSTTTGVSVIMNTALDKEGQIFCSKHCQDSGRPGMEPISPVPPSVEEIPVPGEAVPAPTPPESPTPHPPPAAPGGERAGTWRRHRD

[3] = biological target: T1, Serine/threonine-protein kinase DCLK2 (Homo sapiens); details: at 1 µM
[4] = biological target: MAP kinase-activated protein kinase 2 (Homo sapiens) (UniProt P49137); details: at 0.1 µM
[5] = biological target: MAP kinase-activated protein kinase 2 (Homo sapiens) (UniProt P49137); details: at 1 µM
[6] = biological target: MAP kinase-activated protein kinase 3 (Homo sapiens) (UniProt Q16644); details: at 0.1 µM
[7] = biological target: MAP kinase-activated protein kinase 3 (Homo sapiens) (UniProt Q16644); details: at 1 µM
[8] = biological target: Serine/threonine-protein kinase MARK1 (Homo sapiens) (UniProt Q9P0L2); details: at 0.1 µM
[9] = biological target: Serine/threonine-protein kinase MARK1 (Homo sapiens) (UniProt Q9P0L2); details: at 1 µM
[10] = biological target: MAP/microtubule affinity-regulating kinase 3 (Homo sapiens) (UniProt P27448); details: at 0.1 µM
[11] = biological target: MAP/microtubule affinity-regulating kinase 3 (Homo sapiens) (UniProt P27448); details: at 1 µM
[12] = biological target: T2, MAP/microtubule affinity-regulating kinase 4 (Homo sapiens) (UniProt Q96L34); details: at 0.1 µM
T2 sequence (whole entry): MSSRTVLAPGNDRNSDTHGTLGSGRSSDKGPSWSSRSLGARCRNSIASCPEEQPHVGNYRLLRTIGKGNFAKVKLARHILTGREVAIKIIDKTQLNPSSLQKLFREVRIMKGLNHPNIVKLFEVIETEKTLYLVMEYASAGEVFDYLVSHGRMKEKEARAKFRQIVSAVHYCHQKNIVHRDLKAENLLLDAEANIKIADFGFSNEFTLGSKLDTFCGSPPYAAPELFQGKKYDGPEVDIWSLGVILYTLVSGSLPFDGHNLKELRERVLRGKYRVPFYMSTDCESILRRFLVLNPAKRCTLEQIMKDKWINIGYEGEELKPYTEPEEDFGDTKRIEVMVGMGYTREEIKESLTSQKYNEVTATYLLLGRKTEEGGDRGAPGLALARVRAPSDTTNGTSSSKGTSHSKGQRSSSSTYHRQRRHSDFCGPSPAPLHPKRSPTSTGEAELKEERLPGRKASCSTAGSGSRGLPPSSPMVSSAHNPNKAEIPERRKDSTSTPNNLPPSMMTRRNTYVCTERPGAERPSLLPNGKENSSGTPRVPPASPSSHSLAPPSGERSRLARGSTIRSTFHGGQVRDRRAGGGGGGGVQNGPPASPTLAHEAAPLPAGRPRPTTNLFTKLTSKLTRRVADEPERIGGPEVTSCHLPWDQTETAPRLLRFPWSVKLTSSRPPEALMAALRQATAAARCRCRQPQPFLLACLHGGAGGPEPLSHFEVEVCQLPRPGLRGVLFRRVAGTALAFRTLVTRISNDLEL

[13] = biological target: T2, MAP/microtubule affinity-regulating kinase 4 (Homo sapiens); details: at 1 µM
[14] = biological target: Maternal embryonic leucine zipper kinase (Homo sapiens) (UniProt Q14680); details: at 0.1 µM
[15] = biological target: Maternal embryonic leucine zipper kinase (Homo sapiens) (UniProt Q14680); details: at 1 µM
[16] = biological target: MAP kinase-interacting serine/threonine-protein kinase 1 (Homo sapiens) (UniProt Q9BUB5); details: at 0.1 µM
[17] = biological target: MAP kinase-interacting serine/threonine-protein kinase 1 (Homo sapiens) (UniProt Q9BUB5); details: at 1 µM
[18] = biological target: MAP kinase-interacting serine/threonine-protein kinase 2 (Homo sapiens) (UniProt Q9HBH9); details: at 0.1 µM
[19] = biological target: MAP kinase-interacting serine/threonine-protein kinase 2 (Homo sapiens) (UniProt Q9HBH9); details: at 1 µM
[20] = biological target: Serine/threonine-protein kinase MARK2 (Homo sapiens) (UniProt Q7KZI7); details: at 0.1 µM;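 also: mean percent inhibition of PAR-1Balpha kinase activity, reported from the GSK PKIS screen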
Sequence of Serine/threonine-protein kinase MARK2 (Homo sapiens) (Q7KZI7 whole entry): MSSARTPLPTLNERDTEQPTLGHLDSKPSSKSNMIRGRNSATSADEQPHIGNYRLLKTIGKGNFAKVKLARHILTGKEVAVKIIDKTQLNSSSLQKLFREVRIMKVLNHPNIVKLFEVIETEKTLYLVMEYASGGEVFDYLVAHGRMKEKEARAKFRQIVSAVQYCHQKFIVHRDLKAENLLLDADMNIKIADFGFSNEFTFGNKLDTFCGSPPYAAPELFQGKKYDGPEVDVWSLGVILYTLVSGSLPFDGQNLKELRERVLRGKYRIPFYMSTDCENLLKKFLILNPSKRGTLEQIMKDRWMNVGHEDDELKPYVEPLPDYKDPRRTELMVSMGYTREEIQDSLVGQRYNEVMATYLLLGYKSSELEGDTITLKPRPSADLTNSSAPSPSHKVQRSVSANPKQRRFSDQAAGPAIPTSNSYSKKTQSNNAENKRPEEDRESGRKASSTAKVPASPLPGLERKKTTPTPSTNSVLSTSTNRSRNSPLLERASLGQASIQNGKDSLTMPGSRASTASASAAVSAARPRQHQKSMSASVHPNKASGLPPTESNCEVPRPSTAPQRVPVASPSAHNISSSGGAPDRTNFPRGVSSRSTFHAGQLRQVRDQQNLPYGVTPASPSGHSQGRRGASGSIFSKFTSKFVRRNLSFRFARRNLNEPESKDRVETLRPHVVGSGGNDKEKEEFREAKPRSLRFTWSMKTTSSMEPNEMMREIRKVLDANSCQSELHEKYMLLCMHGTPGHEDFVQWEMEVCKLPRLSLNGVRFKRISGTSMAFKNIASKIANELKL

Sequence of Maternal embryonic leucine zipper kinase (Homo sapiens) (Q14680 whole entry, looked up): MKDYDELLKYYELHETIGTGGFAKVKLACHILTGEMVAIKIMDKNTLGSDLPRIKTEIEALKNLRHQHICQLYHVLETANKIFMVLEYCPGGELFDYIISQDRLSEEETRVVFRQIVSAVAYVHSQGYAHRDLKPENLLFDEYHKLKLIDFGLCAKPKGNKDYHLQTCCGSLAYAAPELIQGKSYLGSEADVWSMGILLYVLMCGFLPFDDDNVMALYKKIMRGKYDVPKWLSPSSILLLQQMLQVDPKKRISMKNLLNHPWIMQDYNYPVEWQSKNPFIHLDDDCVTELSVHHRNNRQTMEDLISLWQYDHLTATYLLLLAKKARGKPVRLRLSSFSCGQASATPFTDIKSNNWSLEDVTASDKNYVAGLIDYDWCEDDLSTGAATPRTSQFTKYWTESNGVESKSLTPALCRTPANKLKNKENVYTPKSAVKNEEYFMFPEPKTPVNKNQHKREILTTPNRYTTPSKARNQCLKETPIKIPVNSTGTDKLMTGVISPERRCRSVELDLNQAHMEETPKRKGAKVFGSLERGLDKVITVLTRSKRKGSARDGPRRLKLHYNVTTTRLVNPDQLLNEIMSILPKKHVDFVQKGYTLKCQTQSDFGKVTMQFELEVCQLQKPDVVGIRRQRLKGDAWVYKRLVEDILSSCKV
Sequence of MAP/microtubule affinity-regulating kinase 3 (Homo sapiens) (P27448 whole entry, looked up): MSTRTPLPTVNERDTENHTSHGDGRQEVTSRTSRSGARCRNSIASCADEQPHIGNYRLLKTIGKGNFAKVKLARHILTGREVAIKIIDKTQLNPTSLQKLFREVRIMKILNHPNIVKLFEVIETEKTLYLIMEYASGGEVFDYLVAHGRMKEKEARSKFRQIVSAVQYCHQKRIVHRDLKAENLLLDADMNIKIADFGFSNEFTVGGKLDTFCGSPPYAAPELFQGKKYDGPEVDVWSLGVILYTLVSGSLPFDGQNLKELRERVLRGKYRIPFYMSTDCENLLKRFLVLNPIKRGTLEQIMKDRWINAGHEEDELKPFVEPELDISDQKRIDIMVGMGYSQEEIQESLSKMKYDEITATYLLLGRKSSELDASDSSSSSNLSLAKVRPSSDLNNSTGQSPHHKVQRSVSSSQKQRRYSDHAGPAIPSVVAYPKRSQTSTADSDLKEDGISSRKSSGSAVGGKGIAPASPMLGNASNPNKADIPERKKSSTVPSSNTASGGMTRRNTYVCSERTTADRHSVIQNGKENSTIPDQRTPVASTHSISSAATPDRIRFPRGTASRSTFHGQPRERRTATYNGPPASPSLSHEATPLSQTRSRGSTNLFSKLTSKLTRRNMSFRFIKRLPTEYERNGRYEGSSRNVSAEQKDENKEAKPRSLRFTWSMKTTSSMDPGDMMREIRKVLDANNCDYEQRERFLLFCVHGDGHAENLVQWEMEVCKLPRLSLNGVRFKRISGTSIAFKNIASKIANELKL
Sequence of Death-associated protein kinase 1 (Homo sapiens) (P53355 whole entry, looked up): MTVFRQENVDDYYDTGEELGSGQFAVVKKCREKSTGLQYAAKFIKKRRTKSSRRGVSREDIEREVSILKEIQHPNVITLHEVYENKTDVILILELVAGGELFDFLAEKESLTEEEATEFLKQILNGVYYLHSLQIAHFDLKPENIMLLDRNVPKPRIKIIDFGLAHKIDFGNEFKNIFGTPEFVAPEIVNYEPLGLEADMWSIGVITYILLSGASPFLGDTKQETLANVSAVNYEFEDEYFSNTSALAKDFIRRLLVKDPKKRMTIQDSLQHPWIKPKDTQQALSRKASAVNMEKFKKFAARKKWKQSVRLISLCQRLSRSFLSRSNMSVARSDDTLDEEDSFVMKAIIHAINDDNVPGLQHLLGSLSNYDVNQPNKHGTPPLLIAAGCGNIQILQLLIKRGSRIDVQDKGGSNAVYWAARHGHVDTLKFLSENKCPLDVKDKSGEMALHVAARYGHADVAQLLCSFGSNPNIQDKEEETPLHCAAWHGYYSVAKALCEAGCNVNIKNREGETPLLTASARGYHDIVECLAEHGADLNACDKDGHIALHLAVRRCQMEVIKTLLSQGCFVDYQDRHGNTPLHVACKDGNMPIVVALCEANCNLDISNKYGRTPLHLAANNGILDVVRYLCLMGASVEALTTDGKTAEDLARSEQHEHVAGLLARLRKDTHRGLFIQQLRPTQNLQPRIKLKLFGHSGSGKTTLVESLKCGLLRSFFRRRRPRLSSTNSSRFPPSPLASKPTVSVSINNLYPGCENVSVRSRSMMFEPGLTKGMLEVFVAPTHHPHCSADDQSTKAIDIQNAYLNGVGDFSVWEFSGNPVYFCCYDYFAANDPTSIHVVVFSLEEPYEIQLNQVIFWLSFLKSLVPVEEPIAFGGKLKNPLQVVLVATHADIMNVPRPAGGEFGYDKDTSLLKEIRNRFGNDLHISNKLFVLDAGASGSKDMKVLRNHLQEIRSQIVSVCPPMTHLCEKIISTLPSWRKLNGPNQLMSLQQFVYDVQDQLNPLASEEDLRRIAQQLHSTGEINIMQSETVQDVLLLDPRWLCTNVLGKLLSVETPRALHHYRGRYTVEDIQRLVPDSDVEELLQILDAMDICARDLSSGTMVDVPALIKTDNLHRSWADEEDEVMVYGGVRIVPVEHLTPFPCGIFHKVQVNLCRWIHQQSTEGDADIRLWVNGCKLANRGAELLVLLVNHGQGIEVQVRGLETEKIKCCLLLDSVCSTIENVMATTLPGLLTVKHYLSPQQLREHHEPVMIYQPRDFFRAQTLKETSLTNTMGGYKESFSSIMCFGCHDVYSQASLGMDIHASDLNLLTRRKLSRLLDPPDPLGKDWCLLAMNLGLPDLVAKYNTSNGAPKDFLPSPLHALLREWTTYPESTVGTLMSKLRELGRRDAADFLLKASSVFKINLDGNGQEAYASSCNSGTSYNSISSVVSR
Sequence of MAP kinase-interacting serine/threonine-protein kinase 2 (Homo sapiens) (Q9HBH9 whole entry, looked up): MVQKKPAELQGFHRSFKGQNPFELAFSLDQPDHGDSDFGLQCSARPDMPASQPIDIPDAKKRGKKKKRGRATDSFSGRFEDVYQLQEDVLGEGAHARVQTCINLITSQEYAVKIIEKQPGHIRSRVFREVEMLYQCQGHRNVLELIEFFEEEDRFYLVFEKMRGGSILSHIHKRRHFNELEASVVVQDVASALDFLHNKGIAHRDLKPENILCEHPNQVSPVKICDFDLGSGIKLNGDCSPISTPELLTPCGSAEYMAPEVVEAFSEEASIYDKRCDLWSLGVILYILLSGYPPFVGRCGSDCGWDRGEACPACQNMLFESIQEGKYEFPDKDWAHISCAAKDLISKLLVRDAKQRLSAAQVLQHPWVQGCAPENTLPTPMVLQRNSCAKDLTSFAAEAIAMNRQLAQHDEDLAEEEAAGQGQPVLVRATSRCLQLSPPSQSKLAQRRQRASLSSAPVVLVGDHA
Sequence of MAP kinase-interacting serine/threonine-protein kinase 1 (Homo sapiens) (Q9BUB5 whole entry, looked up): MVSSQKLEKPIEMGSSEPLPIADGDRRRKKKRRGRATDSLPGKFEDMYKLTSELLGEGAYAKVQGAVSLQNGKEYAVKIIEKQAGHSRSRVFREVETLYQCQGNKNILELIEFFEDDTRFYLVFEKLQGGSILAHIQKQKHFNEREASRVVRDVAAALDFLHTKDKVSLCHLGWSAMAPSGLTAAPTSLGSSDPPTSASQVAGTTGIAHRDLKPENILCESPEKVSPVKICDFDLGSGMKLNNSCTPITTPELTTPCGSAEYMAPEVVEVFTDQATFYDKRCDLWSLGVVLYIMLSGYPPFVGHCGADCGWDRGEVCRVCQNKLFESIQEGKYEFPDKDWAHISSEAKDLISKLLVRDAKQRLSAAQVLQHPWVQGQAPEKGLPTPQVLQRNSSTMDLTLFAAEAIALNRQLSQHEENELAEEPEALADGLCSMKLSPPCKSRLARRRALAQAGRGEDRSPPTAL
Sequence of MAP kinase-activated protein kinase 3 (Homo sapiens) (Q16644 whole entry, looked up): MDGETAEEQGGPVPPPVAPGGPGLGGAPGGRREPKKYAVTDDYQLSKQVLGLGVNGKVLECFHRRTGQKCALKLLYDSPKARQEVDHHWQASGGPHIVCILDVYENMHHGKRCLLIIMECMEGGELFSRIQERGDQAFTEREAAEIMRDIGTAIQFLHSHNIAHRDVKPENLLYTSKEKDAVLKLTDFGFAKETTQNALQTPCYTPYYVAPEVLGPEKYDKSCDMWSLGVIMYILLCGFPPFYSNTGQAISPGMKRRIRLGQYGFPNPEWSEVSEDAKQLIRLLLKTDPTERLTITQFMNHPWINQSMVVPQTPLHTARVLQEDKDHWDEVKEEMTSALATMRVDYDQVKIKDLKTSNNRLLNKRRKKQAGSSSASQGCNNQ

SMILES	inhibition [1]	inhibition [2]	inhibition [3]	inhibition [4]	inhibition [5]	inhibition [6]	inhibition [7]	inhibition [8]	inhibition [9]	inhibition [10]	inhibition [11]	inhibition [12]	inhibition [13]	inhibition [14]	inhibition [15]	inhibition [16]	inhibition [17]	inhibition [18]	inhibition [19]	inhibition [20]
COc1cccc(/C=N/Nc2ncnc3c2cnn3-c2cccc(OC)c2)c1	-2.35%	-0.11%	1.93%	2.15%	2.31%	2.37%	2.33%	0.69%	2.26%	-0.24%	0.87%	0.94%	0.58%	3.83%	9.57%	2.02%	4.36%	-0.25%	2.4%	-5.9%
FC(F)(F)c1cccc(Nc2nccc(-c3cnn4nc(-c5ccccc5)ccc34)n2)c1	1.95%	-0.23%	2.76%	1.22%	-0.44%	3.72%	2.87%	2.35%	2.53%	3.77%	1.86%	1.13%	1.01%	4.89%	32.3%	2.28%	2.48%	0.22%	4.37%	-0.36%
NS(=O)(=O)c1ccc(N/N=C2\C(=O)Nc3ccc(-c4cnco4)cc32)cc1	-3.71%	-5.27%	-2.47%	-0.59%	0.18%	-0.18%	-0.48%	2.3%	15.6%	2.61%	17.4%	4.35%	26.1%	5.8%	32.9%	1.41%	7.87%	2.14%	8.88%	1.73%
Fc1ccc(-c2nc3n(c2-c2ccncc2)CCS3)cc1	2.21%	-0.75%	-3.53%	0.87%	0.79%	8.6%	19.8%	4.51%	4.67%	3.87%	-0.12%	2.4%	3.63%	4.86%	6.72%	1.57%	4.14%	-2.37%	0.35%	0.46%
COc1cc(Nc2ncc3c(C)nc(-c4cccc(Oc5ccccc5)c4)n3n2)cc(OC)c1OC	11.9%	0.71%	0.09%	3.12%	3.35%	8.12%	7.79%	1.87%	6.76%	3.73%	29.3%	1.25%	3.17%	3.48%	10.8%	0.32%	0.56%	0.07%	1.2%	0.41%
COc1ccc2ncn(-c3cc(O[C@H](C)c4ccccc4Cl)c(C(N)=O)s3)c2c1	1.29%	-3.36%	-2.8%	1.56%	1.62%	3.18%	2.49%	3.24%	2.92%	3.81%	3.11%	2.49%	2.42%	7.14%	6.08%	1.84%	2.25%	0.29%	2.7%	-0.63%
CS(=O)(=O)CCNCc1cc(-c2cc3c(Nc4ccc(OCc5cccc(F)c5)c(Cl)c4)ncnc3s2)cs1	-0.04%	0.09%	1.12%	2.75%	3.42%	3.37%	4.64%	-0.03%	3.02%	0.84%	3.64%	1.63%	1.6%	5.46%	10.5%	2.78%	7.91%	1.16%	7.96%	-0.51%
CN(C)c1ccc2c(c1)/C(=C/Nc1ccc(S(N)(=O)=O)cc1)C(=O)N2	1.27%	1.9%	5.58%	0.97%	1.33%	0.95%	-0.05%	6.96%	36.4%	6.41%	32.7%	6.9%	32.5%	3.82%	20.4%	1.64%	9.3%	1.66%	3.67%	3.86%
CCS(=O)(=O)c1ccc(OC)c(Nc2ncc(-c3cccc(-c4ccccc4F)c3)o2)c1	-0.11%	1.37%	-3.8%	0.06%	-0.23%	1.08%	1.04%	1.41%	0.75%	-0.41%	7.39%	1.24%	1.22%	1.52%	3.29%	1.34%	4.69%	0.34%	3.99%	-5.23%
CCC(=O)Nc1ccc(C)c(-c2ccc(C(=O)NCC3CC3)cc2)c1	-3.18%	-0.58%	0.48%	0.77%	1.21%	6.24%	20.1%	0.75%	1.92%	-0.99%	-1.15%	1.46%	2.23%	5.17%	8.13%	2.05%	2.8%	0.52%	1.17%	0.59%
O=C(Nc1n[nH]c2nc(-c3ccc(O)cc3)c(Br)cc12)C1CC1	3.27%	0.9%	3.55%	2.43%	2.69%	4.49%	5.6%	3.94%	9.58%	3.96%	8.75%	3.64%	4.75%	6.28%	13.1%	37.8%	76.1%	5.42%	35.1%	-0.95%
COc1ccc(-c2ccc3c(NC(=O)C4CC4)n[nH]c3n2)cc1	3.76%	-1.52%	2.41%	1.32%	1.4%	1.44%	3.8%	1.93%	5.02%	2.03%	2.41%	0%	-0.43%	-1.74%	-0.77%	3.03%	21.5%	1.32%	5.48%	0.67%
C[C@@H](Oc1cc(-n2cnc3ccc(OC4CCN(C)CC4)cc32)sc1C(N)=O)c1ccccc1Cl	1.99%	-3.12%	-1.54%	1.32%	2.41%	3.38%	3.91%	3.46%	8.24%	4.33%	8.01%	2.31%	5.68%	6.66%	26.9%	3.58%	17.6%	3.77%	21%	2.47%
